# This is one part of a sample in which hits are shown more often than they occur.
# Pf Dd2 growth = inhibitors of Plasmodium falciparum Dd2 growth; P. falciparum Dd2 growth, SYBR Green, 72 h; Potency, µM (doses to about 28.9 µM), for the others: top-dose activity, negative = inhibition, hits mostly inhibitors; 120,000 compounds, 4.3% hits; AID 1347417; active = well fitted inhibition curve with a large enough effect;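 note: plate controls were DMSO vehicle for no effect and reference drug for full effect; nearly all actives have a fitted effect of over 65% in size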
#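 Readout: SYBR Green fluorescence, 485 nm excitation, 535 nm emission, after ~16 h lysis at 37C. Before that, Dd2-infected red cells (2.5% hematocrit) grew 72 h with compound, 29 uM top final concentration.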
# The depositor's hits bear a star; i = inactive; ! = not confirmed by another sample; [ ] = dose if it differs, or a comment. Potency is the fitted concentration of half-maximal effect.
SMILES,Pf Dd2 growth
CN1CCN(c2ncc(C(=O)O)c(-c3ccccc3)n2)CC1,6%
COCC1CN(Cc2cccc(OC(F)(F)F)c2)CC12CCNCC2 (stereo unspecified),1.3µM*
COc1ccc(CN2CCc3nc(N4CCN(c5ccc(F)cc5)CC4)ncc3C2)c(OC)c1OC,11µM*
c1cn(-c2ccc3cn[nH]c3c2)c(-c2cc3n(n2)CCCNC3)n1,8%
Cc1cccc(OCCc2noc(C3CN(C(=O)c4cnccc4C)C3)n2)c1,-6%
COCCc1nncn1C1CCN(S(=O)(=O)c2ccc(F)cc2F)CC1,-2%
CC(=O)c1cccc(NC(=O)Cn2c(-c3ccc(F)cc3)nc(C)c(CCO)c2=O)c1,-29%
COc1cc(OC)cc(C(=O)N2CCN(c3cc(-c4ccc(Cl)cc4)[nH]n3)CC2)c1,-14%
Cc1nn(-c2ccc(N3CCOCC3)nn2)c(C)c1CCC(=O)NCc1ccccc1F,i
O=C(CCS(=O)(=O)c1ccccc1)N(Cc1cccnc1)c1nc2ccc(Cl)cc2s1,46%
COC[C@H]1CCCN1[C@@H]1[C@H](O)[C@H](CO)O[C@@H]1CNS(=O)(=O)c1cccs1,-13%
O=C1CC(c2ccccc2)N(C(=O)CNC(=O)c2cccnc2)CCCCCCN1 (stereo unspecified),24%
CS(=O)(=O)N1CCC2(CCC(=O)N(CC3CC3)CC2)CC1,100%
CCOC(=O)c1nc(Nc2ccc(Cl)cc2)c2c(C)noc2n1,17%
CN(C)c1cccc(C(=O)Nc2ncc(-c3cccc(F)c3)c3c2OCC3)c1,-12%[44.1 µM]
Cc1ncsc1C(=O)NC1CC(c2cc(=O)[nH]c(N3CCCC3)n2)C1 (stereo unspecified),i
Cc1cnc(C(=O)N2CCCC(c3nnc(Cn4ccnc4)n3C)C2)cn1 (stereo unspecified),0%
Clc1ccc(CN2CCN(c3ncnc4sc5c(c34)CCCC5)CC2)cc1Cl,44%
Cc1cc(Cl)ccc1S(=O)(=O)N1CCCC(Cn2cnc3cccnc32)C1 (stereo unspecified),i
COc1ccccc1OC1CCN(C(=O)C2CCCN(C(C)=O)C2)CC1 (stereo unspecified),-16%
O=C(NCCCN1CCN(c2ccc(F)cc2)CC1)Nc1ccccc1Cl,7.9µM*
CCc1ccc(NC(=O)CSc2nccn2-c2ccc(F)cc2)cc1,i
COc1cccc(N2CCN(C(=O)c3cccn3-c3nnc(N4CCCCC4)s3)CC2)c1,i
CN1c2cc(C(=O)NCc3cccc(Cl)c3)ccc2C(=O)N2CCCCCC21 (stereo unspecified),i
CCOc1ccc(-n2c(SCC(=O)Nc3cc(C)on3)nc3c([nH]c4ccccc43)c2=O)cc1,i
SMILES,Pf Dd2 growth
Cc1ccc(NC(=O)C2CCN(c3cc(C)nc4c(-c5ccc(Cl)cc5)c(C)nn34)CC2)c(C)c1,46%
O=C(CCC1CCCC1)NCCC1CCN(C(=O)Nc2ccc(F)cc2F)CC1,-19%
CC1CCC(NC[C@H]2O[C@@H]3C[C@@H](CC(=O)N4CCOCC4)O[C@@H]3[C@@H]2O)CC1 (stereo partly specified),15%[44.1 µM]
O=C(CNC(=O)c1ccccc1F)OCc1cc(=O)n2nc(C3CCCCC3)sc2n1,23%
CCNC(=O)c1c(C)oc2c1CN(Cc1sccc1C)CC2,11µM*
COc1ccc(-c2noc(-c3cccn3CC(=O)Nc3cc(Cl)c(OC)cc3OC)n2)cc1F,27%
O=C(c1ccc(Cl)cc1)N1CC2(CCN(CC3CCCCC3)CC2)Cc2ccccc21,5.6µM*
COc1ccc(-c2cc(N3CCC(NC(=O)CCc4ccccc4OC)CC3)n[nH]2)cc1,i
Cc1cc(CN2CCc3nc(C(C)C)nc(-c4ccc(Cl)cc4)c3CC2)no1,8.9µM*
c1cncc(CN2CC[C@H](c3nnc(Cc4c[nH]c5ccccc45)o3)C2)c1,11µM*
CCCNC(=O)c1ccc(-n2c(-c3ccccc3)cc3c2CCCCC3)cc1,-27%
COc1ccccc1NC(=O)N1CCC2(CCC(=O)N(CC3CC3)CC2)CC1,-16%
Cc1ccccc1Nc1c(-c2ccc(O)cc2)nc2c(C)cccn12,11µM*
O=C1NC2(CCN(C(=O)C3CCCC3)CC2)COc2ccccc21,-19%[44.1 µM]
O=C(Nc1nc2n(n1)C(c1ccc(Cl)cc1)C=C(c1ccccc1)N2)c1ccco1 (stereo unspecified),13µM*
Cc1cc(Cl)ccc1S(=O)(=O)N1CCN(C2CCN(CCC(C)C)C2=O)CC1 (stereo unspecified),-28%
COc1ccc(CC(=O)N2CCC3(CC2)CN(C(=O)c2ccc(Cl)cc2)CCO3)cc1,-8%
CCN(CC)C(=O)CC[C@@H]1CNC(=O)[C@@H]2C[C@H](N)CN12,-14%[44.1 µM]
COc1cccc(N2CCN(C(=O)c3cnn(-c4ccc(C)cc4C)c3C3CCN(C(=O)OC(C)(C)C)CC3)CC2)c1,6.3µM*
CCOC(=O)C1CCN(C(=O)c2cc3ccc4cccnc4c3[nH]2)CC1,16%
CC(C)c1ccc(C2=CC(c3cccc(Cl)c3)n3c(nc4ccccc43)N2)cc1 (stereo unspecified),11µM*

# Bioassay records (PubChem BioAssay)
